Data: PubChem BioAssay (NCI)
Values joined by “and” are separate entries in the source; they are usually repeats but may differ in a detail not shown here. Equal values may be shown once. This is part of a sample that, as a whole, favours compounds with a hit. Of some 83,000 tested, about 20% had one in any assay.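 Interpretation: 100, growth as untreated; towards 0, rising growth inhibition; 0, no net growth; 0 to -100, cell death. Compounds scoring below 10 were considered active.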 Values without a mark were called inactive. Active and inactive are the calls of the source.

The molecules below were run on HL-60(TB) leukemia (assay: NCI-60 one-dose screen, 48 h (100 = growth as untreated, 0 = no growth, -100 = all killed)). Settings: 10 µM unless noted.
Molecule COc1ccc(C(=O)/C=C/c2c[n+](=O)c3ccc(F)cc3n2[O-])cc1 has a growth of 83.3%.
In the case of CCC1(C(N)=O)CC2C=CC1CC2 (stereo not given), the growth is reported as 110%.
With COc1ccc(-c2nc(NN)c3c(C)nn(-c4ccc(F)cc4)c3n2)cc1 the growth was 0.613% (active).
CCN1CCN(Cc2cn(CC(=O)Nc3ccc4c(ccn4Cc4ccccc4)c3)nn2)CC1 was tested, and the growth was 95.5%.
Cc1cc(Nc2ccc(C)c(Cl)c2)n2nc(C(F)(F)F)nc2n1 was tested, and the growth was 100%.
CCC1=C[C@@H]2CN(C1)Cc1c([nH]c3ccccc13)[C@@](C(=O)OC)(c1cc3c(cc1OC)N(C=O)[C@H]1[C@@](O)(C(=O)OC)[C@H](OC(C)=O)[C@]4(CC)[C@@H]5C[C@@H]5CN5CC[C@]31[C@@H]54)C2 was tested, and the growth was -19.4% (active).
Molecule CCOC(=O)c1cc2c(n1Cc1ccccc1)-c1oncc1CCC2 has a growth of 33.9%.
In the case of CCc1c(C)c2cc(-n3c(-c4ccc(OC)cc4)csc3=N)c(O)c(C)c2oc1=O, the growth is reported as -28.2% (active).
Work on c1ccc(C2=NN[C@H](c3cn(-c4ccccc4)nc3-c3ccccc3)C2)cc1 yielded a growth of 112%.
In the case of CN(C)CCNc1cc(-c2ccccc2)nc2ccccc12, the growth is reported as -17.7% (active).
For COc1cc2cc(Oc3ccc(NC(=O)Nc4cccc(C(F)(F)F)c4)cc3)c(C)nc2cc1OCCN1CCOCC1, the growth was 66.9%.
Work on Cc1nn(-c2ccccc2)c(N2CCOCC2)c1-c1nc2ccc([N+](=O)[O-])cc2[nH]1 yielded a growth of 77.1%.
In the case of COc1cc2c(c(OC)c1OC)-c1ccc(OC)c(=O)cc1[C@@H](NC(=O)CCl)CC2, the growth is reported as -7.51% (active).
For NS(=O)(=O)c1ccc(-n2nc(-c3ccc(Br)cc3)ccc2=O)cc1, the growth was 88.5% [100 µM].
Molecule COc1cc(Nc2nc(N[C@H]3CCCC[C@@H]3N)nc3cc[nH]c(=O)c23)cc(OC)c1 has a growth of 16.2%.
COC(=O)[C@]12CC[C@@H](C)[C@H](C)[C@@H]1C1=CC[C@@H]3[C@@]4(C)CC(=O)[C@H](OC(=O)c5ccco5)[C@@]5(C)COC(=C45)C[C@@]3(C)[C@]1(C)CC2 showed a growth of 24.6%.
Work on Oc1ccc(-c2cnc(-c3ccccc3)[nH]2)c(O)c1 yielded a growth of 101%.
NC(=O)c1c(NC(=S)Nc2ccc(OC(F)(F)F)cc2)sc2c1CCC1(C2)OCCO1 was tested, and the growth was 94.2%.
O=[N+]([O-])c1ccc2c(N=Nc3ccc4ccccc4c3O)c(O)cc(S(=O)(=O)O)c2c1 gave a growth of 108%.
Molecule O=C(COc1ccc(-c2nc3ccccc3[nH]2)cc1)N=Nc1c(O)[nH]c2ccc(Cl)cc12 has a growth of 39.9%.
With COc1cccc(CNc2ccc3ncnc(Nc4ccc(F)c(Cl)c4)c3c2)c1 the growth was 93.6%.
With COc1cc(/C=C/C(=O)c2cccc(Nc3nc(Nc4ccccc4)nc(Nc4ccccc4)n3)c2)cc(OC)c1OC the growth was 9.01% (active).
With CC(C)c1[nH]ncc1-c1nc2ccc3[nH]ncc3c2c2c1CCCC2 the growth was 13.4%.
COC(=O)/C(CCC=C(C)C)=C1\[C@@H](OC(C)=O)C[C@@]2(C)[C@H]1CC(=O)N[C@H]1[C@@]3(C)CCNC(=O)[C@@H](C)[C@@H]3CC[C@@]12C gave a growth of 102%.
Cc1cc(C)n(Cc2cc(C(C)(C)C)cc(C(C)(C)C)c2)c(=O)c1C#N gave a growth of 100%.
CCOC(=O)c1ccc(NC(=O)c2nc(-c3cc(OC)c(OC)c(OC)c3)n(-c3ccc(Cl)cc3)n2)cc1 gave a growth of 77.3%.
In the case of O=C(O)/C=C(\c1nc2ccc([N+](=O)[O-])cc2[nH]1)c1cc(Cl)ccc1O, the growth is reported as 10.8%.
Work on COc1cc(C2CC(c3cccc(Br)c3)=NN2C(C)=O)cc(OC)c1OC (stereo not given) yielded a growth of 78.2%.
With CCc1n(Cc2ccc3ccccc3c2)cc[n+]1Cc1ccc2ccccc2c1 the growth was -54% (active).
For C[N+]1(CCCCC[N+]2(C)CCCC2)CCCC1, the growth was 110%.
With COc1ccc(C2C=C(c3ccc(Cl)cc3)N=C3SC=CN32)cc1 (stereo not given) the growth was 113%.
In the case of CS(=O)(=O)Nc1cc(-c2ccc3ncnc(Nc4c(Cl)ccc5c4OCO5)c3c2)cnc1Cl, the growth is reported as -4.02% (active).
With CCN1C(=O)N(CC)C2C1NN=c1s/c(=C\c3ccc(Cl)cc3Cl)c(=O)n12 (stereo not given) the growth was -52.1% (active).
With O=C1CC2(O)CSc3nc(=O)cc(n32)N1 (stereo not given) the growth was 100%.
In the case of COc1ccc(CCN(C)CCCC(C#N)(c2ccc(OC)c(OC)c2)C(C)C)cc1OC (stereo not given), the growth is reported as 92.4% and 72.5% and 104%.
Work on COc1cc(NCC(=O)Nc2cc(Nc3ccc(C)cc3)ncn2)c(Cl)c(OC)c1Cl yielded a growth of 77.2%.
O=c1oc2cc(OS(=O)(=O)c3ccc(F)cc3)ccc2c2c1CCCCC2 gave a growth of 60.6%.
For Nc1cccc(-c2nc3sccn3c2-c2ccnc(NCCNS(=O)(=O)c3ccc(C(F)(F)F)cc3)n2)c1, the growth was 89.1%.
CN1CCN(C(=O)c2ccc(NC(=O)Nc3ccc(-c4nc(N5CCOCC5)c5cccn5n4)cc3)cc2)CC1 was tested, and the growth was 7.69% (active).
Molecule CCN(CC)CCn1c(=N)n(CC(O)c2ccc(Cl)c(Cl)c2)c2ccccc21 (stereo not given) has a growth of 71%.
